Records with an inconclusive call do not appear. The source made the active and inactive calls. Unless noted, the call rests on the fitted dose curve; in most records, active means well fitted curve in the direction sought with a large enough effect in the repeat runs; inconclusive means weak or mixed curves; inactive means no such curve, though single readings can be large; an effect the other way counts as inactive or inconclusive.
What was measured:
[1] = target: Retinoic acid receptor RXR-alpha (Homo sapiens) (UniProt P19793); assay: qHTS assay to identify small molecule agonists of the RXR signaling pathway (AID 1159527; calls by dose curve; further: nearly all actives have a fitted effect of over 35% in size)
Sequence of Retinoic acid receptor RXR-alpha (Homo sapiens) (P19793 whole entry, looked up): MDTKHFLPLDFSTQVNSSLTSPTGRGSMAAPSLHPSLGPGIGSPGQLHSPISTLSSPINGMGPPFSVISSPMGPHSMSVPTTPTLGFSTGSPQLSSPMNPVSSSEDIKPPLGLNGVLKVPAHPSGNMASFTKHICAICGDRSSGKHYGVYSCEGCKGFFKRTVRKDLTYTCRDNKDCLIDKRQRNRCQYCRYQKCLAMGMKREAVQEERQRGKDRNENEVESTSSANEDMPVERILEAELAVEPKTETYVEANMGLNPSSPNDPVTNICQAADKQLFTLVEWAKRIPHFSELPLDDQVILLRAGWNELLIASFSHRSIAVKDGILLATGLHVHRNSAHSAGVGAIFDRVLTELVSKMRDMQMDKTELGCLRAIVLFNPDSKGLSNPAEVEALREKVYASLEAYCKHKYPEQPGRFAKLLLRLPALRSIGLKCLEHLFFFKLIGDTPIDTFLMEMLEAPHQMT
Summary of the method: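 GeneBLAzer RXR-alpha-UAS-bla HEK 293T cells in medium with 2% charcoal-stripped FBS, pre-incubated 5 hr at 37 C, then exposed to compounds 16 hr. Beta-lactamase reporter read by FRET substrate, 2 hr room temperature, 460/530 nm emission.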

[2] = qHTS assay to identify small molecule agonists of the RXR signaling pathway - cell viability counter screen (AID 1159529); further: series mostly up to about 77 µM; nearly all actives have a fitted effect of over 50% in size
Summary of the method: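 RXR-alpha-UAS-bla HEK 293T cells in medium with 2% charcoal-stripped FBS were preincubated 5 hr, then exposed to compounds for 16 hr at 37 C. Viability was read as CellTiter-Glo luminescence after 30 min at room temperature.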

[3] = qHTS assay to identify small molecule antagonists of the retinoid acid receptor (RAR) signaling pathway - cell viability counter screen (AID 1159551); further: nearly all actives have a fitted effect of over 35% in size
Summary of the method: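 In this counter screen, the RARE-luciferase line C3RL4 was exposed for 6 h at 37 C and 5% CO2 to compounds with retinol at 1 uM final. Cellular ATP, read by luminescence, served as the viability measure.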

[4] = qHTS assay to identify small molecule antagonists of the retinoic acid receptor (RAR) signaling pathway (AID 1159552; further: nearly all actives have a fitted effect of over 50% in size)
Summary of the method: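 RARE-luc C3RL4 cells; cpds + 1 uM (final) retinol, 6 hr, 37 C/5% CO2; luciferase reagent, 30 min RT, luminescence readout. Inhibitors of retinol-driven signal scored.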

[5] = qHTS assay to identify small molecule antagonists of the estrogen related receptor (ERR) signaling pathway from Tox21 library - cell viability counter screen (AID 1224834); further: nearly all actives have a fitted effect of over 30% in size
Summary of the method: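 Counter screen run in ERR cells (2,000 cells/well): cells pre-incubated 6 h, then treated with compounds for 17.5 h at 37 C. Fluorescence was read 30 min after CellTiter-Fluor addition.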

[6] = target: Luciferin 4-monooxygenase (Photinus pyralis) (UniProt P08659); assay: qHTS assay to identify small molecule inhibitors of firefly luciferase (AID 1224835); further: series mostly up to about 120 µM; nearly all actives have a fitted effect of over 25% in size
Sequence of Luciferin 4-monooxygenase (Photinus pyralis) (P08659 whole entry, looked up): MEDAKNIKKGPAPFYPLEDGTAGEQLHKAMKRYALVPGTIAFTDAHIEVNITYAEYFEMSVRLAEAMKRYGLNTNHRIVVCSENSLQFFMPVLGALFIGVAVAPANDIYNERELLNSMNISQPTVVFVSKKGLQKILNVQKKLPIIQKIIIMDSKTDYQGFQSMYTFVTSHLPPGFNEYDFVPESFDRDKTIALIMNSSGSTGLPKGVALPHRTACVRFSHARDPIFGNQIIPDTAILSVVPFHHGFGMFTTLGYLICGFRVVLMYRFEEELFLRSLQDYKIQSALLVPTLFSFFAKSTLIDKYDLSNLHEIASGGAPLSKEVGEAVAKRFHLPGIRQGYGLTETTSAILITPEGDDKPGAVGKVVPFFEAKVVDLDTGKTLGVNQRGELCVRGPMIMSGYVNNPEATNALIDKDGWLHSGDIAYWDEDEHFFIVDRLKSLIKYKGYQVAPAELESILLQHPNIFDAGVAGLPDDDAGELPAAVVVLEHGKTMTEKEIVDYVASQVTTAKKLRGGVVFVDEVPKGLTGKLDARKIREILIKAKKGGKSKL
Summary of the method: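 Inhibition of purified Photinus luciferase is measured by luminescence. Substrate levels (D-luciferin, ATP) sit at their KM values. Each compound is tested in a concentration series.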

[7] = qHTS assay to identify small molecule agonists of the constitutive androstane receptor (CAR) signaling pathway - cell viability counter screen (AID 1224836); further: series mostly up to about 92 µM; nearly all actives have a fitted effect of over 45% in size
Summary of the method: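 HepG2 cells stably carrying hCAR and a CYP2B6-2.2kb reporter were plated 4 h, then given compounds at 15 concentrations plus PK11195 (final 0.75 uM). After 23 h at 37 C, viability was read by CellTiter-Fluor fluorescence.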

[8] = qHTS assay to identify small molecule antagonists of the constitutive androstane receptor (CAR) signaling pathway - cell viability counter screen (AID 1224837); further: series mostly up to about 92 µM; nearly all actives have a fitted effect of over 45% in size
Summary of the method: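 CITCO at 50 nM final was added alongside compounds (15 concentrations) to double-stable hCAR/CYP2B6-2.2kb HepG2 cells. Following 23 hr at 37 C, cell viability was quantified by CellTiter-Fluor fluorescence intensity.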

[9] = target: Nuclear receptor subfamily 1 group I member 3 (Homo sapiens) (UniProt Q14994); assay: qHTS assay to identify small molecule antagonists of the constitutive androstane receptor (CAR) signaling pathway (AID 1224838); further: nearly all actives have a fitted effect of over 40% in size
Sequence of Nuclear receptor subfamily 1 group I member 3 (Homo sapiens) (Q14994 whole entry, looked up): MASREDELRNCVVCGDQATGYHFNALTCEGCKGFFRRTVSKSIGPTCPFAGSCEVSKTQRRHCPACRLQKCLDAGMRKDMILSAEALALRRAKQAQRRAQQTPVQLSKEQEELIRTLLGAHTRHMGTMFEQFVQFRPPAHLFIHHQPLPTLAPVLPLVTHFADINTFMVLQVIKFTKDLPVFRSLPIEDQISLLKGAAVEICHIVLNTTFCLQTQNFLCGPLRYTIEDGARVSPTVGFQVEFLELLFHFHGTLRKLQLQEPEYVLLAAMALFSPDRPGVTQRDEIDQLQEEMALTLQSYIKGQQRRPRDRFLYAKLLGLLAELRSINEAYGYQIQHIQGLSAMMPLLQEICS
Summary of the method: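 Inhibition of CITCO-driven (50 nM final) CYP2B6 reporter expression is measured in HepG2 cells stably carrying hCAR. Fifteen compound concentrations are applied for 24 h at 37 C, followed by luciferase luminescence.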

[10] = target: Nuclear receptor subfamily 1 group I member 3 (Homo sapiens) (UniProt Q14994); assay: qHTS assay to identify small molecule agonists of the constitutive androstane receptor (CAR) signaling pathway (AID 1224839); further: nearly all actives have a fitted effect of over 15% in size; further: potency means the concentration at half of the fitted maximal effect; on activation: series mostly up to about 92 µM
Summary of the method: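 HepG2 cells stably expressing hCAR and a CYP2B6-2.2kb luciferase reporter were treated with compounds at 15 concentrations plus 0.75 uM PK11195 (final) for 24 h at 37 C; luminescence was read after ONE-Glo addition.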

[11] = qHTS assay to identify small molecule antagonists of the estrogen related receptor signaling pathway with the pleiotropic PPARgamma coactivator (PGC) from Tox21 10K library - cell viability counter screen (AID 1224840; active means well fitted cell-killing curve with a large enough effect in the repeat runs, not every such curve was filed as active; further: nearly all actives have a fitted effect of over 40% in size)
Summary of the method: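 Readout: fluorescence intensity from CellTiter-Fluor after 30 min at 37 C/5% CO2. Preceded by 17.5 h treatment of PGC/ERR cells with DMSO-dissolved compounds, added 6 h post-seeding.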

[12] = qHTS assay to identify small molecule antagonists of the estrogen related receptor signaling pathway with the pleiotropic PPARgamma coactivator (PGC) from Tox21 10K library (AID 1224841; call rule not given here; further: actives are mostly falling curves and most rising ones were filed inactive; nearly all actives have a fitted effect of over 50% in size; further: potency means the concentration at half of the fitted maximal effect; on activity, negative = inhibition: series mostly up to about 92 µM)
Summary of the method: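 One-Glo luminescence, measured after half an hour at room temperature, quantified reporter output of PGC/ERR cells. These had been plated at 2,000 per well, incubated 6 h, dosed with compounds in DMSO, then kept 18 h at 37 C.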

[13] = qHTS assay to identify small molecule agonists of the retinoic acid receptor (RAR) signaling pathway (AID 1159553)
Summary of the method: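 In this cell-based screen, 1,000 C3RL4 cells per well were cultured overnight, dosed with test chemicals in DMSO for 6 hr, and assessed for RARE luciferase luminescence.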

[14] = qHTS assay to identify small molecule agonists of the estrogen related receptor signaling pathway with the pleiotropic PPARgamma coactivator (PGC) from Tox21 10K library (AID 1224842); further: nearly all actives have a fitted effect of over 15% in size
Summary of the method: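 Luminescence from One-Glo (30 min, room temperature) measured after PGC/ERR cells had 18 h at 37 C with pinned compound (23 nL in DMSO). Cells had been seeded at 2,000 per well and pre-incubated 6 h.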

[15] = qHTS assay to identify small molecule antagonists of the estrogen related receptor (ERR) signaling pathway - cell viability counter screen (AID 1224818); further: series mostly up to about 46 µM
Summary of the method: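 Viability of ERR cells, CellTiter-Fluor fluorescence; 17.5 h compound exposure at 37 C, DMSO vehicle; 30 min reagent incubation at 37 C/5% CO2.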

[16] = qHTS assay to identify small molecule antagonists of the estrogen related receptor (ERR) signaling pathway (AID 1224819;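 further: luminescence from an ERR-driven luciferase reporter measured with One-Glo reagent; series mostly up to about 46 µM; nearly all actives have a fitted effect of over 50% in size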)
Summary of the method: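 Seed ERR cells 2,000/well; rest 6 h at 37 C/5% CO2; pin compounds in DMSO; incubate 18 h at 37 C; add One-Glo; wait 30 min at room temperature; measure luminescence.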

[17] = qHTS assay to identify small molecule agonists of the estrogen related receptor (ERR) signaling pathway (AID 1224820)
Summary of the method: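 An ERR cell line provided by NTP was seeded at 2,000 cells per well and allowed to settle for 6 h before compounds in DMSO were added. After 18 h at 37 C, luciferase activity was measured by One-Glo luminescence.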

[18] = system: estrogen-related receptor alpha (ERRalpha) with PGC-1alpha coactivator, human; assay: qHTS assay to identify small molecule antagonists of the estrogen related receptor signaling pathway with the pleiotropic PPARgamma coactivator (PGC) (AID 1224821; calls by dose curve)
Summary of the method: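 A PGC/ERR cell line supplied by NTP is seeded, allowed 6 h at 37 C, and treated with test compounds in DMSO for 18 h. Signal is then measured as luciferase luminescence using One-Glo.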

[19] = qHTS assay to identify small molecule antagonists of the estrogen related receptor signaling pathway with the pleiotropic PPARgamma coactivator (PGC) cell viability counter screen (AID 1224822; further: series mostly up to about 46 µM)
Summary of the method: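 17.5 h compound treatment of PGC/ERR cells at 37 C; readout CellTiter-Fluor fluorescence; run alongside the PGC/ERR antagonist screen to flag cytotoxic compounds.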

[20] = qHTS assay to identify small molecule agonists of the estrogen related receptor signaling pathway with the pleiotropic PPARgamma coactivator (PGC) (AID 1224823)
Summary of the method: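 Compounds dissolved in DMSO are added by pin tool to PGC/ERR cells that have settled for 6 h, and incubation continues 18 h at 37 C. Reporter output is measured as One-Glo luminescence.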
On the % scale 0 is the no-effect control and ±100 the full control effect.

CC(CCc1ccc2c(c1)OCO2)NN (configuration not stated)
inactive: Potency [1] | Potency [2] | Potency [3] | Potency [4] | Potency [5] | Potency [6] | Potency [7] | Potency [8] | Potency [9] | Potency [10]

[O]=[Bi]
active: Potency [12] 2.11 µM
inactive: activation [1] -1.06% [at 6.98 µM] | activity change, negative = cytotoxicity [2] 0.795% [at 6.97 µM] | activity change, negative = cytotoxicity [3] -0.124% [at 8.39 µM] | activity, negative = inhibition [4] 92.1% [at 8.39 µM] | viability change, negative = cytotoxic [5] 0.391% [at 8.39 µM] | activity change, negative = inhibition [6] 1.77% [at 10.5 µM] | activity change, negative = cytotoxicity [8] -5.97% [at 8.39 µM] | viability change, negative = cytotoxic [11] -7.88% [at 8.39 µM]

O=Cc1c(Cl)cccc1Cl
inactive: Potency [1] | Potency [2] | Potency [3] | Potency [4] | Potency [13] | Potency [5] | Potency [6] | Potency [7] | Potency [8] | Potency [9] | Potency [10] | Potency [12]

CCCC1C(CC)=CC(CC)=CN1c1ccccc1 (configuration not stated)
inactive: Potency [1] | Potency [2] | Potency [3] | Potency [4] | Potency [5] | Potency [6] | Potency [7] | Potency [8] | Potency [11] | Potency [14]
active: Potency [10] 19.3 µM | Potency [12] 34.4 µM

CC#N
inactive: Potency [1] | Potency [2] | Potency [3] | Potency [13] | Potency [5] | Potency [6] | Potency [8]

Nc1nc(Cl)nc2c1ncn2[C@@H]1O[C@H](CO)[C@@H](O)[C@@H]1F
inactive: Potency [1] | Potency [2] | Potency [3] | Potency [13] | Potency [5] | Potency [6] | Potency [7] | Potency [8] | Potency [11]

COC(=O)c1cc(S(N)(=O)=O)ccc1OC
inactive: Potency [1] | Potency [2] | Potency [3] | Potency [4] | Potency [13] | Potency [5] | Potency [6] | Potency [7] | Potency [8] | Potency [9] | Potency [10] | Potency [11] | Potency [12] | Potency [14]

CC(C)CCCCCCOC(=O)CCCCC(=O)OCCCCCCC(C)C
inactive: Potency [1] | Potency [2] | Potency [3] | Potency [4] | Potency [13] | Potency [5] | Potency [6] | Potency [7] | Potency [8]

CC(C)CCCC(=O)O
inactive: Potency [1] | Potency [2] | Potency [3] | Potency [4] | Potency [13] | Potency [5] | Potency [6] | Potency [8] | Potency [11] | Potency [12]

Cc1nc2ccccn2c(=O)c1CCN1CCC(C(=O)c2ccc(F)cc2)CC1
inactive: Potency [1] | Potency [2] | Potency [3] | Potency [4] | Potency [13] | outcome [15] | Potency [16] | outcome [17] | Potency [18] | outcome [19] | Potency [20] | Potency [5] | Potency [6] | Potency [7] | Potency [8] | Potency [9] | Potency [10] | Potency [11] | Potency [14]

C=CC(=C)CCCC(C)(C)OC(C)=O
inactive: Potency [1] | Potency [2] | Potency [3] | Potency [4] | Potency [13] | Potency [5] | Potency [6] | Potency [7] | Potency [8] | Potency [10] | Potency [11] | Potency [12]

CCn1cc(C(=O)O)c(=O)c2cc(F)c(N3CCNCC3)nc21
inactive: Potency [1] | Potency [2] | Potency [3] | Potency [5] | Potency [6] | Potency [7] | Potency [8]

OC/C(Br)=C(\Br)CO
inactive: Potency [1] | Potency [2] | Potency [3] | Potency [4] | Potency [13] | Potency [5] | Potency [7] | Potency [8] | Potency [10] | Potency [11] | Potency [12] | Potency [14]

CC1(C)O[C@@H]2C[C@H]3[C@@H]4CCC5=CC(=O)C=C[C@]5(C)[C@H]4[C@@H](O)C[C@]3(C)[C@]2(C(=O)CO)O1
inactive: Potency [1] | Potency [2] | Potency [3] | Potency [13] | Potency [5] | Potency [7] | Potency [8] | Potency [9] | Potency [10] | Potency [11] | Potency [12] | Potency [14]

CN1CCCN=C1/C=C/c1cccs1
inactive: Potency [1] | Potency [2] | Potency [3] | Potency [13] | Potency [5] | Potency [6] | Potency [8] | Potency [9] | Potency [10] | Potency [11]

CCN(CC)CCNC(=O)c1ccc(NC(C)=O)cc1
inactive: Potency [1] | Potency [2] | Potency [3] | Potency [4] | Potency [13] | outcome [15] | outcome [19] | Potency [5] | Potency [6] | Potency [7] | Potency [8] | Potency [10] | Potency [11]

C=CC(C)=CCC=C(C)C
inactive: Potency [1] | Potency [2] | Potency [3] | Potency [5] | Potency [6] | Potency [7] | Potency [8] | Potency [9] | Potency [10]

COC(OC)(C(=O)c1ccccc1)c1ccccc1
inactive: Potency [1] | Potency [2] | Potency [3] | Potency [4] | Potency [5] | Potency [6] | Potency [7] | Potency [8] | Potency [9] | Potency [11] | Potency [12] | Potency [14]
active: Potency [10] 15.3 µM

COCC(O)CO (configuration not stated)
inactive: Potency [1] | Potency [2] | Potency [3] | Potency [4] | Potency [13] | Potency [5] | Potency [6] | Potency [7] | Potency [8] | Potency [10] | Potency [11]

CC(C)(C)C(=O)C(Oc1ccc(Cl)cc1)n1ccnc1 (configuration not stated)
inactive: Potency [1] | Potency [2] | Potency [3] | Potency [4] | Potency [5] | Potency [6] | Potency [7] | Potency [8] | Potency [9] | Potency [10] | Potency [11] | Potency [14]

Reference: PubChem BioAssay (Tox21)
